Measured values from ChEMBL document CHEMBL3988442, “University of Dundee, Small-Polar-MMV Screening Library” (2021).
Screen size: about 48,000 compounds; about 13,000 (27%) showed an effect of 50% or more. This is one part of the list.

These compounds were tested on Wolbachia pipientis (assay: Anti-Wolbachia Cell-Based Screen). Conditions: 5 µM.
Type: functional
Design: scale not given: in the data most compounds retested in dose-response had high values
With `OC(CN1CCOCC1)c1cc(Cl)ccc1Cl` (stereo not drawn) the “Percent Effect” value was 1.615%.
`Cn1ccc(CN2CCC(CCc3ccc(O)cc3)CC2)cc1=O` was tested, and the “Percent Effect” value was 11.88%.
With `CCc1nc(C2CCCN2C(=O)CCc2ccc3c(c2)OCO3)no1` (stereo not drawn) the “Percent Effect” value was -10.43%.
With `CC(CN(C)C)Nc1nc(O)cc(Cc2ccccc2F)n1` (stereo not drawn) the “Percent Effect” value was 94.63%.
In the case of `Cc1ccc(C(=O)N2C[C@@H]3COC[C@]3(COCc3cccnc3)C2)cn1`, the “Percent Effect” value is reported as -15.81%.
With `Cc1ccc(C)c(CSc2nnc(C(N)C(C)C)o2)c1.Cl` (stereo not drawn) the “Percent Effect” value was 129.6%.
`O=c1ccn(Cc2nc(-c3ccccc3F)cs2)c(=O)[nH]1` was tested, and the “Percent Effect” value was -9.097%.
With `CNC(=O)Cc1ccc(NC(=O)NCc2ncc(C)s2)cc1` the “Percent Effect” value was -0.2896%.
`Cc1cc(C)nc(N2CCC(C(=O)Nc3ccc(C(C)C)cc3)CC2)n1` was tested, and the “Percent Effect” value was 135.6%.
`Cc1nc(C(=O)N2CCC(c3cc(CCO)n(C)n3)C2)co1` (stereo not drawn) was tested, and the “Percent Effect” value was 113%.
`CN(C[C@@H]1CCC[C@@H]2CN(c3ncccn3)C[C@@H]21)C1CC1.O=C(O)C(F)(F)F` was tested, and the “Percent Effect” value was 9.93%.
In the case of `CCOCC1CN(C(=O)COc2ccccc2)Cc2cn(C)nc21` (stereo not drawn), the “Percent Effect” value is reported as -5.674%.
In the case of `N#Cc1ccc(N2CCC3(CC2)COCCN3Cc2cccnc2)cc1.O=C(O)C(F)(F)F`, the “Percent Effect” value is reported as -19.62%.
For `CC(C)N(CC1CCCN(Cc2ccon2)C1)C(=O)OC(C)(C)C` (stereo not drawn), the “Percent Effect” value was -0.3893%.
`CCc1nc(CN(C)C(=O)CSC)no1` was tested, and the “Percent Effect” value was 99.89%.
With `O=C(NCc1c(F)cccc1F)C1CN(C(=O)c2cnccn2)C1` the “Percent Effect” value was -2.814%.
For `Cl.Cn1nc(C2CCCN(Cc3ccccc3)C2)c2nccnc21` (stereo not drawn), the “Percent Effect” value was 128.3%.
In the case of `O=C(O)C1(n2ccnc2)CCN(Cc2ccc3occc3c2)CC1`, the “Percent Effect” value is reported as -4.381%.
`CN1CC[C@H](N(Cc2ccccc2)CC2CC2)C[C@H](O)C1` was tested, and the “Percent Effect” value was 101.2%.
`O=C(Nc1cnc2n1CCCC2)c1cccc(NC(=O)C2CCCC2)c1` was tested, and the “Percent Effect” value was 10.86%.
For `CC(C)N(CCSc1ncnc2[nH]ncc12)C(C)C`, the “Percent Effect” value was -23.68%.
In the case of `COc1cc(OC)cc(C2(O)CCN(Cc3nc(C)c(C)o3)CC2)c1`, the “Percent Effect” value is reported as -6.043%.
With `CSc1ccc(OCCN2CCC(n3cncn3)CC2)cc1` the “Percent Effect” value was 98.24%.
In the case of `COc1ccc(CCNc2cc(-c3nc(C)no3)ccn2)cc1OC`, the “Percent Effect” value is reported as -4.716%.
For `NC(=O)C1CCN(C(=O)Cn2nc(-c3ccccc3)oc2=O)C1` (stereo not drawn), the “Percent Effect” value was -8.478%.
`Cl.O=C(NC1CCCC1)C1(Cc2cc(C3CCOC3)no2)CCNCC1` (stereo not drawn) was tested, and the “Percent Effect” value was 131.3%.
`O=C(NCc1ccccc1OCCO)Nc1ccc2c(c1)CCC2` was tested, and the “Percent Effect” value was 17.01%.
With `Cc1cccc(CN2C(=O)C[C@H]3[C@@H]2CCN3Cc2ccc(F)cc2)n1.O=C(O)C(F)(F)F.O=C(O)C(F)(F)F` the “Percent Effect” value was 93.32%.
In the case of `CC(C)C(=O)Nc1cc(C(=O)NC2CC(C)(C)NC(C)(C)C2)nn1C`, the “Percent Effect” value is reported as -26.3%.
With `Cc1cccc(N2N=C(C(=O)NC(C)Cn3cccn3)CCC2=O)c1` (stereo not drawn) the “Percent Effect” value was -20.26%.
For `COCCN(CC(F)F)c1cc(C(F)(F)F)nc2ncnn12`, the “Percent Effect” value was -7.811%.
In the case of `CC1CCCN(CCNC(=O)c2ccn(-c3ccccc3)n2)C1` (stereo not drawn), the “Percent Effect” value is reported as -2.104%.
In the case of `Cc1nc(CN2C(=O)CC3(CCN(C(N)=O)CC3)c3ccccc32)cs1.O=C(O)C(F)(F)F`, the “Percent Effect” value is reported as -9.244%.
In the case of `Cc1cccc(-c2nnn3c2COC(CNC(=O)N2CCCC2)C3)c1` (stereo not drawn), the “Percent Effect” value is reported as 9.642%.
With `Cc1cccc(C(=O)N2CCCN(CCc3scnc3C)CC2)c1` the “Percent Effect” value was -3.968%.
For `CCn1ccnc1CN1CCN(C(C)C(=O)N2CCC(C)CC2)CC1` (stereo not drawn), the “Percent Effect” value was 15.17%.
With `CC(C)COC(=O)N1CCCN(Cc2nnc(C(C)(C)C)o2)CC1` the “Percent Effect” value was -7.056%.
In the case of `O=C(O)C(F)(F)F.O=C(O)C(F)(F)F.c1cncc(-c2ccc3c(c2)CCC32CCN(Cc3ccco3)CC2)c1`, the “Percent Effect” value is reported as 99.06%.
In the case of `COCCN1CCC2(CCCN(Cc3ccoc3)C2)C1=O.O=C(O)C(F)(F)F` (stereo not drawn), the “Percent Effect” value is reported as 89.97%.
For `CC(C)Oc1ncc(C(=O)N2CCC(N(C)C)CC2)cc1Cl`, the “Percent Effect” value was -24.51%.
In the case of `CC1=CCN(C(=O)Nc2ccccc2N2CCOC2=O)CC1`, the “Percent Effect” value is reported as 8.909%.
For `Cc1ccc(F)c(S(=O)(=O)NCc2[nH]ncc2Br)c1`, the “Percent Effect” value was -8.756%.
For `CC(=O)Nc1ccc(C(=O)Nc2cnc3n2CCCC3)c(C)c1`, the “Percent Effect” value was -9.74%.
`CC(C)(O)CNC(=O)c1sccc1Br` was tested, and the “Percent Effect” value was 4.512%.
For `O=S(=O)(NCCNc1ccc(-n2cccc2)nn1)c1ccccc1`, the “Percent Effect” value was -5.245%.
In the case of `CC(NC(=O)N(C)Cc1cnn(C)c1)c1nncn1C` (stereo not drawn), the “Percent Effect” value is reported as -30.3%.
`O=C(CCC1CCCN(C(=O)CCN2CCCCO2)C1)N1CCCC1` (stereo not drawn) was tested, and the “Percent Effect” value was 3.672%.
With `c1ccc(N2CCCC(c3nc(-c4cccnn4)no3)C2)nc1` (stereo not drawn) the “Percent Effect” value was -11.75%.
For `O=C(CSC1=NS(=O)(=O)c2cc(Cl)ccc2N1)c1ccccc1`, the “Percent Effect” value was 112.7%.
`CCN(C(=O)CN1CCCC1c1cccs1)c1ccccc1C` (stereo not drawn) was tested, and the “Percent Effect” value was 5.729%.
With `Cc1noc(C)c1CN(C)C(=O)C1(N)CCCCC1` the “Percent Effect” value was -29.06%.
For `Cc1nc(COC[C@@]23CCC[C@@H]2CN(Cc2nccs2)C3)cs1.O=C(O)C(F)(F)F`, the “Percent Effect” value was 8.352%.
`O=C(O)[C@@H]1CCN(C(=O)Cc2ccccn2)[C@@H]1c1ccc(F)cc1` was tested, and the “Percent Effect” value was 124%.
In the case of `O=C(C1CCOC1)N1C[C@@H]2CCN(C(=O)c3cscn3)[C@@H]2C1` (stereo partly drawn), the “Percent Effect” value is reported as 85.3%.
With `Cc1c(F)cccc1S(=O)(=O)N(C)CC(C)O` (stereo not drawn) the “Percent Effect” value was 10.31%.
With `Cc1cc(CN(C)Cc2csc(-c3cccs3)n2)n[nH]1` the “Percent Effect” value was -0.07399%.
In the case of `C[S+]([O-])c1ccc(NC(=O)Cc2cccnc2)cc1F` (stereo not drawn), the “Percent Effect” value is reported as 6.367%.
`CC(C)c1nc(CN2CCCCC2Cn2cncn2)cs1` (stereo not drawn) was tested, and the “Percent Effect” value was 82.22%.
For `CC(C)[C@@H]1CN(Cc2ccccc2C#N)C[C@H]1C(=O)O`, the “Percent Effect” value was -3.453%.
In the case of `C=C1C(C)(C)[C@H]2CC[C@]1(C(=O)N1CCC(n3cc(CO)nn3)CC1)C2`, the “Percent Effect” value is reported as 93.63%.
For `CCN(Cc1cnn(CC)c1)C(=O)CN1C(=O)CCc2ccccc21`, the “Percent Effect” value was -11.46%.
For `CC(C)NC(=O)N1CC[C@@H](N(C)C)[C@@H]1Cc1ccncc1.O=C(O)C(F)(F)F.O=C(O)C(F)(F)F`, the “Percent Effect” value was -7.431%.
With `Cc1ccnc(NCCNC(=O)c2ccccc2NCC(=O)O)c1` the “Percent Effect” value was -16.08%.
